These results are taken from PubChem BioAssay (NCI).

What all share (assay): NCI-60 one-dose screen, 48 h (100 = growth as untreated, 0 = no growth, -100 = all killed)
What all share (conditions): 10 µM unless noted

For assay [1], the system named is DU-145 prostate.
In assay [2] the test system is K-562 leukemia.
For assay [3], the system named is MALME-3M melanoma.
Assay [4] relates to MDA-MB-231 breast.
Assay [5] has as its system RXF 393 renal.
In assay [6] the test system is SF-268 CNS.
The test system of assay [7] is SF-295 CNS.
Assay [8] relates to SF-539 CNS.
Assay [9] has as its system UACC-257 melanoma.
The subject of assay [10] is M14 melanoma.
Assay [11] has as its system HCT-15 colon.
Assay [12] relates to HT29 colon.
In assay [13] the test system is SNB-75 CNS.
The test system of assay [14] is SNB-19 CNS.
Assay [15] concerns U251 CNS.
Assay [16] has as its system PC-3 prostate.
For assay [17], the system named is SK-MEL-5 melanoma.
The test system of assay [18] is UACC-62 melanoma.
Assay [19] deals with SK-MEL-28 melanoma.
Assay [20] concerns LOX IMVI melanoma.

About 83,000 compounds went through this panel and 20% of them were active in at least one assay; those are over-represented in the sample as a whole.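 Cell lines were cultured in 96-well plates, exposed to a single compound concentration, and assessed for percent growth 48 hours later.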 A number with no mark means an inactive call. Calls of active or inactive are those of the source. The calls were made as follows: active = growth percent below 10; inactive = the rest.

For `Cc1ccc(Cl)c(NS(=O)(=O)c2ccc(-c3cnc(C4CC4)o3)cc2)c1`, the growth in assay [1] was 21.6%; in [2] it was 8.53% (active); in assay [3], 62.4%; in [4], 32.5%; in assay [5], 9.98% (active); in [6], 56.2%. The growth in assay [7] is 16.1%; in assay [8], -8.06% (active); in [9], 67.8%; in assay [10], 2.07% (active); in assay [11], 16.9%; in assay [12], 3.93% (active). Besides, the growth in [13] is -10.1% (active); in [14], 18.9%; in [15], 24.1%; in assay [16], 31.1%; in [17] it was 26.4%; in assay [18], 26.5%. The growth in [19] is 53.7%.
As for `CN1CCN(C(=O)c2c3c(n4ccccc24)C(=O)c2ncccc2C3=O)CC1`, the growth in assay [1] is 56.8%; in assay [2], 54.1%; in assay [3] it was 72.1%; in assay [4] it was 79.5%; in assay [5], 60.8%; in assay [6] it was 52.9%. For the same compound, the growth is 73.5% in [7]; 58% in assay [8]; 97.7% in assay [9]; 49% in assay [10]; 46% in [11]; 93.3% in assay [12]. Besides, the growth was 39.9% in [13]; 50.4% in assay [14]; 66.5% in assay [15]; 54.8% in [16]; 65.6% in assay [17]; 39.3% in assay [18]. Moreover, the growth is 30.3% in [20] and 103% in assay [19].
With `Cc1c(C(=O)N[C@@H](Cc2ccccc2)C(=O)C(=O)NCCc2ccccc2)[nH]c2ccccc2c1=O`, the growth in [1] is 101%; in assay [2], 91.7%; in assay [3], 103%; in assay [4] it was 97.7%; in [5] it was 112%; in assay [6], 98.6%. The growth in assay [7] is 103%; in assay [8] it was 102%; in assay [9] it was 101%; in [10] it was 110%; in assay [11], 102%; in assay [12], 105%. Also, the growth in [13] was 88.7%; in [14], 98%; in [15], 99.6%; in [16] it was 93.8%; in assay [17], 97.8%; in [18], 92.1%. Moreover, the results for the growth in assay [20] and in assay [19] were 97.8% and 105%, respectively.
`CCOC(=O)/C=C/c1cc2cc(-c3csc4ccccc34)ccc2[nH]1`: the growth in assay [1] was 89.5%; in assay [2], 25.4%; in [3], 76.9%; in assay [4], 56.9%; in [5], 83.4%; in assay [6], 74.8%. Further, the growth was 64.6% in [7]; 77.6% in assay [8]; 69.5% in assay [9]; 68.1% in assay [10]; 56.8% in assay [11]; 21.9% in assay [12]. The growth in [13] was 97.5%; in assay [14], 101%; in assay [15], 78.2%; in assay [16] it was 62%; in assay [17] it was 87.6%; in [18], 67.5%. Besides, the growth in assay [20] was 64.7%; in assay [19] it was 104%.
On to `COc1cc(OC)cc(C2CC(=O)Nc3c2c(C)nn3-c2nc3ccccc3[nH]2)c1` (configuration not stated), for which the growth is 53.3% in assay [1]; 9.41% (active) in [2]; 38.3% in assay [3]; 16.5% in assay [4]; -0.824% (active) in [5]; 29.3% in assay [6]. The growth in [7] is -62.9% (active); in assay [8], 18.4%; in assay [9], 23.9%; in assay [10] it was 11.8%; in [11], 37.2%; in [12] it was 23.5%. Also, the growth in [13] was -3.14% (active); in [14], 21.9%; in assay [15], 16.8%; in assay [16], 26.4%; in [17], -62% (active); in assay [18] it was -19.2% (active). Further, the figures for the growth in assay [20] and in [19] were 1.34% (active) and 38.1%, respectively.
`CCSC1=NC2C(N(CC)C(=O)N2CC)N1/N=C/C=C/c1ccccc1[N+](=O)[O-]` (configuration not stated): the growth in assay [1] was 5.79% (active); in assay [2] it was 10.4%; in assay [3], 36.2%; in assay [4] it was -1.7% (active); in [5] it was 41.5%; in assay [6], 45.2%. The growth in assay [7] is 8.87% (active); in [8] it was -26.3% (active); in assay [9] it was 61.1%; in [10], 6.53% (active); in assay [11], 10.7%; in assay [12], 3.47% (active). Further, the growth is 23.8% in assay [13]; 22.1% in [14]; 12.7% in [15]; 22.9% in [16]; -38.6% (active) in assay [17]; 25.5% in [18]. Moreover, the values for the growth in assay [20] and in [19] were 14.3% and 54.5%, respectively.
As for `COc1ccc(-c2csc(C3=C(O)CN(C(C)C)C3=N)n2)cc1OC`, the growth in assay [1] was 108%; in assay [2], 87.7%; in [3] it was 96.4%; in assay [4], 81.1%; in [5] it was 83.6%; in [6] it was 117%. The growth is 113% in [7]; 88.9% in assay [8]; 105% in [9]; 136% in assay [10]; 103% in assay [11]; 102% in assay [12]. Moreover, the growth in [13] was 112%; in [14], 104%; in [15], 98.3%; in [16], 35.3%; in assay [17] it was 82.5%; in assay [18], 97.3%. Further, in assay [19], the growth is 123%.
As for `CCOC(=O)c1c2c(n3ccc(NC(=O)OC(C)(C)C)cc13)C(=O)c1ncccc1C2=O`, the growth in assay [1] is -30.2% (active); in assay [2], -23.9% (active); in assay [3] it was -21.6% (active); in assay [4] it was 2.02% (active); in assay [5], -38.4% (active); in assay [6], -16.7% (active). In addition, the growth in assay [7] was -67.1% (active); in assay [8], -45.9% (active); in assay [9] it was -40.9% (active); in assay [10], -55.8% (active); in assay [11], -69.5% (active); in assay [12] it was -50.9% (active). Further, the growth is -32.2% (active) in [13]; -54.4% (active) in assay [14]; -80.8% (active) in [15]; -1.36% (active) in assay [16]; -96% (active) in assay [17]; -75.8% (active) in assay [18]. Moreover, the growth in assay [19] was -18.4% (active).
